Among the test systems are SR leukemia; RPMI-8226 leukemia; OVCAR-8 ovarian; OVCAR-5 ovarian; OVCAR-4 ovarian; SK-OV-3 ovarian; IGROV1 ovarian; OVCAR-3 ovarian; HS 578T breast; NCI/ADR-RES ovarian; T-47D breast; BT-549 breast; MDA-MB-435 melanoma; SW-620 colon; MCF7 breast; HCT-116 colon; HCC-2998 colon; KM12 colon.
What all share (assay): NCI-60 one-dose screen, 48 h (100 = growth as untreated, 0 = no growth, -100 = all killed)
What all share (settings): 10 µM unless noted

“And” between values parts separate entries of the source, which are not always exact repeats. Identical values can stand only once. This is part of a sample that, as a whole, favours compounds with a hit. Of some 83,000 tested, about 20% had one in any assay.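 Percent growth is the endpoint: 0 to 100 indicates growth inhibition (40 means 60% inhibition), 0 means no net growth, and negative values indicate cell death.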 The source made the active and inactive calls. The calls were made as follows: active = growth percent below 10; inactive = the rest.

Consider `NNC(=O)Nc1ccccc1`, for which the growth in the experiment with SR leukemia was 96.5% (inactive); in the experiment on RPMI-8226 leukemia, 106% (inactive); in the experiment with OVCAR-8 ovarian it was 109% (inactive); in the experiment on OVCAR-5 ovarian it was 102% (inactive); with OVCAR-4 ovarian it was 104% (inactive); in the experiment with SK-OV-3 ovarian, 105% (inactive). Further, the growth with IGROV1 ovarian was 102% (inactive); in the experiment on OVCAR-3 ovarian, 105% (inactive); with HS 578T breast it was 105% (inactive); in the experiment on NCI/ADR-RES ovarian, 105% (inactive); in the experiment on T-47D breast, 109% (inactive); in the experiment on BT-549 breast, 104% (inactive). In addition, the growth in the experiment on MDA-MB-435 melanoma was 103% (inactive); with SW-620 colon, 101% (inactive); with MCF7 breast it was 89.3% (inactive); with HCT-116 colon, 101% (inactive); in the experiment on HCC-2998 colon, 113% (inactive); with KM12 colon, 99.1% (inactive).
Consider `COc1cc(NCCCCCCCNC(C)C)c2nccc(C)c2c1`, for which the growth is 80.1% (inactive) and 36.1% (inactive) in the experiment with SR leukemia; 81.1% (inactive) and 92.7% (inactive) in the experiment with RPMI-8226 leukemia; 86.4% (inactive) and 89.7% (inactive) with OVCAR-8 ovarian; 88.3% (inactive) and 96.9% (inactive) in the experiment on OVCAR-5 ovarian; 15.8% (inactive) in the experiment with OVCAR-4 ovarian; 93.8% (inactive) and 72.9% (inactive) in the experiment on SK-OV-3 ovarian. Moreover, the growth with IGROV1 ovarian is 82.3% (inactive) and 85.9% (inactive); in the experiment with OVCAR-3 ovarian it was 22.8% (inactive) and 26.4% (inactive); in the experiment on HS 578T breast it was 95% (inactive) and 68.8% (inactive); in the experiment with NCI/ADR-RES ovarian, 88.1% (inactive) and 84.6% (inactive); in the experiment on T-47D breast, 59.9% (inactive); in the experiment on BT-549 breast, 85.7% (inactive) and 64.2% (inactive). For the same compound, the growth is 93.9% (inactive) and 7.03% (active) in the experiment on MDA-MB-435 melanoma; 98% (inactive) and 73% (inactive) in the experiment with SW-620 colon; -1.6% (active) and -9.72% (active) in the experiment on MCF7 breast; 73.3% (inactive) and 50.4% (inactive) in the experiment on HCT-116 colon; 67.2% (inactive) and 61.5% (inactive) in the experiment with HCC-2998 colon; 92.6% (inactive) and 73.1% (inactive) in the experiment with KM12 colon.
For the compound `Cc1onc(-c2c(F)cccc2Cl)c1-c1ncc(-c2ccc(Cl)cc2)o1`, the growth with SR leukemia was 11% (inactive); with RPMI-8226 leukemia it was 26.2% (inactive) and 23.4% (inactive); with OVCAR-8 ovarian, 55.7% (inactive) and 35.5% (inactive); in the experiment with OVCAR-5 ovarian, 73.5% (inactive) and 68.1% (inactive); in the experiment on OVCAR-4 ovarian, 80.9% (inactive) and 47.9% (inactive); in the experiment on SK-OV-3 ovarian it was 71% (inactive) and 61.4% (inactive). Moreover, the growth in the experiment on IGROV1 ovarian was 49.1% (inactive) and 33.3% (inactive); in the experiment with OVCAR-3 ovarian it was 63.4% (inactive) and 45.9% (inactive); in the experiment on HS 578T breast it was 84.8% (inactive) and 57.3% (inactive); in the experiment with NCI/ADR-RES ovarian it was 57.4% (inactive) and 27.2% (inactive); with T-47D breast, 73.9% (inactive) and 35.8% (inactive); in the experiment on BT-549 breast, 73.8% (inactive) and 40.7% (inactive). In addition, the growth in the experiment with MDA-MB-435 melanoma was 46.8% (inactive) and 37.7% (inactive); with SW-620 colon, 37.3% (inactive) and 29.4% (inactive); in the experiment on MCF7 breast it was 61.9% (inactive) and 20.5% (inactive); with HCT-116 colon it was 27.1% (inactive) and 16.6% (inactive); in the experiment with HCC-2998 colon, 61.2% (inactive) and 56.8% (inactive); in the experiment with KM12 colon it was 43.4% (inactive) and 34.7% (inactive).
On to `Nc1ccc(O)c(C(=O)O)c1`, for which the growth with SR leukemia was 99.8% (inactive); with RPMI-8226 leukemia it was 65% (inactive) and 108% (inactive); with OVCAR-8 ovarian, 99.2% (inactive) and 106% (inactive) and 109% (inactive); in the experiment with OVCAR-5 ovarian, 121% (inactive) and 102% (inactive) and 91.1% (inactive); in the experiment on OVCAR-4 ovarian, 84% (inactive) and 105% (inactive) and 108% (inactive); with SK-OV-3 ovarian it was 105% (inactive) and 106% (inactive) and 119% (inactive). For the same compound, the growth in the experiment on IGROV1 ovarian is 96.8% (inactive) and 111% (inactive) and 105% (inactive); in the experiment with OVCAR-3 ovarian, 100% (inactive) and 101% (inactive) and 115% (inactive); in the experiment with HS 578T breast, 112% (inactive); in the experiment on NCI/ADR-RES ovarian, 103% (inactive) and 111% (inactive) and 93.9% (inactive); with T-47D breast, 95% (inactive) and 104% (inactive) and 106% (inactive); with BT-549 breast, 76.3% (inactive) and 111% (inactive) and 92.6% (inactive). Besides, the growth in the experiment on MDA-MB-435 melanoma is 99.8% (inactive) and 101% (inactive) and 108% (inactive); in the experiment with SW-620 colon it was 96.7% (inactive) and 94.1% (inactive) and 103% (inactive); in the experiment on MCF7 breast it was 86.4% (inactive) and 102% (inactive) and 107% (inactive); in the experiment with HCT-116 colon it was 98.7% (inactive) and 99.9% (inactive) and 85.5% (inactive); in the experiment on HCC-2998 colon it was 107% (inactive) and 104% (inactive) and 99.9% (inactive); with KM12 colon, 101% (inactive) and 107% (inactive) and 91.5% (inactive).
With `O=[N+]([O-])c1cccc2ccc(N/N=C/c3ccccc3O)nc12`, the growth is 60.4% (inactive) in the experiment on SR leukemia; 6.55% (active) and 93.4% (inactive) with RPMI-8226 leukemia; 91.9% (inactive) and 95% (inactive) with OVCAR-8 ovarian; 113% (inactive) and 116% (inactive) with OVCAR-5 ovarian; 93.3% (inactive) and 100% (inactive) in the experiment with OVCAR-4 ovarian; 108% (inactive) and 111% (inactive) with SK-OV-3 ovarian. In addition, the growth in the experiment on IGROV1 ovarian was -10.5% (active); with OVCAR-3 ovarian, 40.5% (inactive) and 101% (inactive); in the experiment with HS 578T breast, 83.6% (inactive) and 98.7% (inactive); with NCI/ADR-RES ovarian, 59% (inactive) and 106% (inactive); with T-47D breast it was 38.1% (inactive) and 78% (inactive); in the experiment with BT-549 breast, 68.6% (inactive) and 103% (inactive). For the same compound, the growth in the experiment on MDA-MB-435 melanoma was 101% (inactive) and 106% (inactive); in the experiment on SW-620 colon it was 21.7% (inactive) and 96.4% (inactive); with MCF7 breast, 42.5% (inactive) and 61.7% (inactive); in the experiment on HCT-116 colon, 20.8% (inactive) and 67.8% (inactive); with HCC-2998 colon, 110% (inactive); in the experiment with KM12 colon, 86.8% (inactive) and 84.3% (inactive).
With `O=C(OCc1ccccc1)c1ccccc1`, the growth was 104% (inactive) and 86.5% (inactive) in the experiment on SR leukemia; 99.5% (inactive) with RPMI-8226 leukemia; 101% (inactive) and 95.7% (inactive) in the experiment with OVCAR-8 ovarian; 102% (inactive) and 91.7% (inactive) in the experiment on OVCAR-5 ovarian; 108% (inactive) in the experiment on OVCAR-4 ovarian; 99.1% (inactive) and 93.6% (inactive) with SK-OV-3 ovarian. The growth in the experiment on IGROV1 ovarian was 120% (inactive) and 87.4% (inactive); with OVCAR-3 ovarian, 116% (inactive); in the experiment on HS 578T breast it was 105% (inactive); in the experiment with NCI/ADR-RES ovarian, 107% (inactive) and 99.7% (inactive); in the experiment on T-47D breast, 96% (inactive) and 87.9% (inactive); in the experiment on BT-549 breast it was 109% (inactive) and 102% (inactive). The growth in the experiment with MDA-MB-435 melanoma is 105% (inactive) and 112% (inactive); in the experiment with SW-620 colon it was 110% (inactive) and 105% (inactive); in the experiment on MCF7 breast, 107% (inactive) and 94.3% (inactive); with HCT-116 colon it was 108% (inactive) and 93.7% (inactive); in the experiment on HCC-2998 colon, 102% (inactive) and 93.9% (inactive); in the experiment with KM12 colon, 104% (inactive) and 102% (inactive).

(Values after PubChem BioAssay (NCI).)
